According to PubChem BioAssay (NCATS):
Results filed as inconclusive are left out. A call without a number means that no potency is given here. Active and inactive are the calls of the source. Unless noted, calls come from the whole dose curve; as a rule, active = well fitted curve in the direction sought with a large enough effect; inconclusive = small, poorly fitted or top-dose-only effect, or another doubt; inactive = no such curve, though single readings can be large; an effect the other way counts as inactive or inconclusive.

How the values were obtained:
[1] = target: Cytochrome P450 2D6 (Homo sapiens) (UniProt P10635); assay: Cytochrome P450 family 2 subfamily D member 6 (CYP2D6) small molecule antagonists: luciferase biochemical (cell-free) qHTS assay (AID 1645840; active = well fitted curve in the direction sought with a large enough effect in the repeat runs; an effect the other way counts as inactive or inconclusive; note: nearly all actives have a fitted effect of over 55% in size; note: potency is the fitted concentration of half-maximal effect)
Cytochrome P450 2D6 (Homo sapiens), sequence (P10635 whole entry, looked up): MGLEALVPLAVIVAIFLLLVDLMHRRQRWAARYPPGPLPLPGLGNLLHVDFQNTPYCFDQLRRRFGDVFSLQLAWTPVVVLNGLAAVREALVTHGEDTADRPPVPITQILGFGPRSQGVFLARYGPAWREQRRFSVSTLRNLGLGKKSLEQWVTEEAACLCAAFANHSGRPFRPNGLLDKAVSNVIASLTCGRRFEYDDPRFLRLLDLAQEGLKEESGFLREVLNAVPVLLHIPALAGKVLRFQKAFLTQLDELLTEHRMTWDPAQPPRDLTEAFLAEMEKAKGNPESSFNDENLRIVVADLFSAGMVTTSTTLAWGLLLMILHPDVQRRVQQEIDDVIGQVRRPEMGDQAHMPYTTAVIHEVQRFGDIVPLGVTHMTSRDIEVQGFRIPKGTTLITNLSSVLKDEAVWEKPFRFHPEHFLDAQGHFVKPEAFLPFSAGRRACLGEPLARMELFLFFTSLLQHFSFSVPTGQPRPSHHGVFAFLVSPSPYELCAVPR
Summary of the method: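 P450-Glo CYP2D6 system: proluciferin substrate converted by enzyme to luciferin, read by luminescence proportional to activity. Enzyme-substrate mix with compound 10 min at room temperature, then NADPH regeneration 1 h before detection reagent.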

[2] = target: Cytochrome P450 2C9 (Homo sapiens) (UniProt P11712); assay: Cytochrome P450 family 2 subfamily C member 9 (CYP2C9) small molecule antagonists: luciferase biochemical (cell-free) qHTS assay (AID 1645842; active = well fitted curve in the direction sought with a large enough effect in the repeat runs; an effect the other way counts as inactive or inconclusive; note: nearly all actives have a fitted effect of over 55% in size; note: potency is the fitted concentration of half-maximal effect)
Cytochrome P450 2C9 (Homo sapiens), sequence (P11712 whole entry, looked up): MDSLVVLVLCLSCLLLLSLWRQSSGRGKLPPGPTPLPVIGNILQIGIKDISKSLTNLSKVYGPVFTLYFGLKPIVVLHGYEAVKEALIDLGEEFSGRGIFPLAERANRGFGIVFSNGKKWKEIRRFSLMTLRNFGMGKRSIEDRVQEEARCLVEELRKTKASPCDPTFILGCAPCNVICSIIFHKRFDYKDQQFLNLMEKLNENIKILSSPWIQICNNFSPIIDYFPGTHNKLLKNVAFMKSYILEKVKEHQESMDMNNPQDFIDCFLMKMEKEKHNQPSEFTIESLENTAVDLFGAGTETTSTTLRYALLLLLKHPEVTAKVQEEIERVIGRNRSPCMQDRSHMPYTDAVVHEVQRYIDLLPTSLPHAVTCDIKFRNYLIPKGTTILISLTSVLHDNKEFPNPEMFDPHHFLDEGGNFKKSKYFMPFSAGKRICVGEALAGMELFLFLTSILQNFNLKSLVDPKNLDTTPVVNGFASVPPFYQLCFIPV
Summary of the method: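 P450-Glo CYP2C9 system: proluciferin substrate with enzyme in mix containing 0.4% BSA, 10 min at room temperature, then NADPH regeneration solution added and incubated 1 h at 37C. Detection reagent stopped reaction; luminescence read after 20 min as RLU.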

HaCat [3] = assay: Cytotoxic Profiling of Annotated Libraries Using Quantitative High-Throughput Screening (AID 1296008); details: Five cell lines viability, CellTiter-Glo ATP luminescence, 48-72 h; max response: stronger effect = lower value; note: nearly all actives have a fitted effect of over 60% in size; note: potency is the fitted concentration of half-maximal effect
Summary of the method: (§1)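 Cells exposed to compounds for 48 or 72 hr at 37 degrees Celsius. Viability read as ATP-coupled luminescence with CellTiter-Glo after 10 min at room temperature.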

NIH3T3 = assay: as above; details: Five cell lines viability, CellTiter-Glo ATP luminescence, 48-72 h; max response: stronger effect = lower value
Summary of the method: as §1

SKOV3 = assay: Primary qHTS to identify gynecologic anti-cancer compounds using libraries of approved drugs and bioactive compounds (AID 1345084); details: Gynecologic cancer cell panel viability, ATPlite luminescence, 48 h; series mostly up to 57.5 µM; note: nearly all actives have a fitted effect of over 55% in size; note: potency is the fitted concentration of half-maximal effect
Summary of the method: (§2)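 Cell viability after 48 h drug treatment, ATPlite luminescence readout; five doses.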

HACAT [4] = assay: qHTS assay to identify novel small-molecules to repurpose for Merkel cell carcinoma treatment (AID 1296009); details: MCC and control cell lines, CellTiter-Glo viability, 72 h; at 44.8 µM (top of the series) unless noted; note: nearly all actives have a fitted effect of over 60% in size
Summary of the method: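 CellTiter-Glo luminescence after 72 hr compound exposure at 37 degree celsius gave cell viability. Libraries NPC and MIPE were run as 8- and 11-point dose responses; RLUs normalized to DMSO (negative) and no-cell (cytotoxicity) controls.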

PA-1 = assay: Primary qHTS to identify gynecologic anti-cancer compounds using libraries of approved drugs and bioactive compounds (AID 1345084); details: Gynecologic cancer cell panel viability, ATPlite luminescence, 48 h; series mostly up to 57.5 µM; note: nearly all actives have a fitted effect of over 55% in size; note: potency is the fitted concentration of half-maximal effect
Summary of the method: as §2

[5] = P-glycoprotein substrates identified in KB-8-5-11 adenocarcinoma cell line, qHTS therapeutic library screen (AID 1346987); note: nearly all actives have a fitted effect of over 65% in size
Summary of the method: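 In this qHTS, P-gp-rich KB-8-5-11 cells received library compounds across a concentration range. Viability was quantified by luminescence after 72 h at 37 degree C.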

CAOV3 = assay: Primary qHTS to identify gynecologic anti-cancer compounds using libraries of approved drugs and bioactive compounds (AID 1345084); details: Gynecologic cancer cell panel viability, ATPlite luminescence, 48 h; series mostly up to 57.5 µM; note: nearly all actives have a fitted effect of over 55% in size; note: potency is the fitted concentration of half-maximal effect
Summary of the method: as §2

[6] = system: Zika virus NS2B-NS3 protease (unlinked complex); assay: Primary screen GU Rhodamine qHTS for Zika virus inhibitors: Unlinked NS2B-NS3 protease assay (AID 1347159); note: nearly all actives have a fitted effect of over 60% in size; note: potency is the fitted concentration of half-maximal effect
Summary of the method: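 Percent inhibition came from the 15-min rise in Rhodamine110 fluorescence (1.5 microM substrate, ~15% conversion), normalized to no-inhibitor and no-enzyme wells and Hill-fitted. Unlinked protease, 25 nM, pH 8.0 Tris buffer; compounds up to 114 microM, 15-min preincubation.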

[7] = target: Catechol O-methyltransferase (Homo sapiens) (UniProt P21964); assay: Confirmatory Screen for Target Class Profiling of Small Molecule Inhibitors of Methyltransferases (AID 1745852; calls by dose curve; note: potency is the fitted concentration of half-maximal effect); details: MTase-Glo luminescence, SAH detection, recombinant enzyme; measured here: COMT max response; stronger effect = lower value
Catechol O-methyltransferase (Homo sapiens), sequence (P21964 whole entry, looked up): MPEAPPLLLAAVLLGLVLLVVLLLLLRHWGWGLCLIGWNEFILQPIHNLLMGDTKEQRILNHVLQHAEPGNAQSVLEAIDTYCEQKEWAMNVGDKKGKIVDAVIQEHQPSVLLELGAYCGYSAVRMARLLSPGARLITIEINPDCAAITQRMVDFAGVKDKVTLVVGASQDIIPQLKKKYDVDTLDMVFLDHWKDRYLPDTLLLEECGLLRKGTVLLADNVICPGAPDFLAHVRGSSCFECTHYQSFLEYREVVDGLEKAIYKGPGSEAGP

[8] = target: Guanidinoacetate N-methyltransferase (Homo sapiens) (UniProt Q14353); assay: as above; details: activity change, negative = inhibition: at 57.3 µM (top of the series) unless noted
[9] = target: Nicotinamide N-methyltransferase (Homo sapiens) (UniProt P40261); assay: as above; details: MTase-Glo luminescence, SAH detection, recombinant enzyme; measured here: NNMT max response; stronger effect = lower value
Nicotinamide N-methyltransferase (Homo sapiens), sequence (P40261 whole entry, looked up): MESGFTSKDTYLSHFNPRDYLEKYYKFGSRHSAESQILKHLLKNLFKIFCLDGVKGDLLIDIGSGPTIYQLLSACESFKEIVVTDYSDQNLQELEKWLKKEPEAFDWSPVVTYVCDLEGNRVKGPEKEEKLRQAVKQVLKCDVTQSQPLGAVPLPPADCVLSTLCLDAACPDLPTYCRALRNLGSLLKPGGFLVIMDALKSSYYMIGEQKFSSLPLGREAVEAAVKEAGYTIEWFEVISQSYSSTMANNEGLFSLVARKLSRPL

[10] = target: Phenylethanolamine N-methyltransferase (Homo sapiens) (UniProt P11086); assay: as above; details: MTase-Glo luminescence, SAH detection, recombinant enzyme; measured here: PNMT max response; stronger effect = lower value
Phenylethanolamine N-methyltransferase (Homo sapiens), sequence (P11086 whole entry, looked up): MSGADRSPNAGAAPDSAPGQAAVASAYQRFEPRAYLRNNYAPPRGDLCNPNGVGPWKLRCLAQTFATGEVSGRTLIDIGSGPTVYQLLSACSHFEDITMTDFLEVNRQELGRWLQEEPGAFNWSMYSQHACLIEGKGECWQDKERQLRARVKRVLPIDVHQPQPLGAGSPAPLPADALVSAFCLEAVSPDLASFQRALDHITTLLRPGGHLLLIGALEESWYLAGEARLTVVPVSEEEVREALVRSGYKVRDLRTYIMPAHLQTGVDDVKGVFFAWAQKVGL

CRL-7250 = normal cell line; assay: Cytotoxic Profiling of Annotated Libraries Using Quantitative High-Throughput Screening (AID 1296008); details: Five cell lines viability, CellTiter-Glo ATP luminescence, 48-72 h; max response: stronger effect = lower value; note: nearly all actives have a fitted effect of over 60% in size; note: potency is the fitted concentration of half-maximal effect
Summary of the method: as §1

[11] = Confirmatory screen NINDS Rhodamine qHTS for Zika virus inhibitors (AID 1347161)
Summary of the method: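 Each compound, titrated, sat 15 min with 25 nM linked protease before 1.5 microM Rhodamine110 substrate went in. Fluorescence gain over the next 15 min, in pH 8.0 Tris with Tween 20, gave Hill-fitted curves.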

[12] = Tertiary RLuc qRT-PCR qHTS assay for Zika virus inhibitors (AID 1347169)
Summary of the method: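 Orthogonal cell-based readout: luminescence measured 1-1.5 hrs after adding live-cell Renilla substrate to Vero cells that had been infected with ZIKV-RLuc (MOI 1-2) post-compound, incubated 48-72 hrs at 37 degrees C.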

[13] = qHTS assay to identify inhibitors of the type 1 interferon - major histocompatibility complex class I in skeletal muscle: Counter screen cell viability and HiBit confirmation (AID 1347412); details: iHSKM muscle cells + IFN-b, HiBiT or CellTiter-Glo, 24 h; note: nearly all actives have a fitted effect of over 60% in size; note: potency is the fitted concentration of half-maximal effect
Summary of the method: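 After 24 h with human IFN-beta (4 ng/ml) and compound titrations (top 46 uM final, 1:3, 12 points), HLA-B HiBit myoblasts were lysed for either Nano-Glo HiBiT luminescence or CellTiter Glo viability on paired plates.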

[14] = qHTS to identify inhibitors of the type 1 interferon - major histocompatibility complex class I in skeletal muscle: primary screen against the NCATS Mechanism Interrogation Plate v5.0 (MIPE) Libary (AID 1347411); note: nearly all actives have a fitted effect of over 65% in size
Summary of the method: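 HLA-B HiBit myoblasts, dexamethasone-free medium + 4 ng/ml IFN-b, 24 h compound, 11-pt 1:3 from 46 uM final. Readout: Nano-Glo HiBiT lytic luminescence after 10 min lysis, RT.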

Compound: CCN1CCN(Cc2ccc(-c3cc4c(NC(C)c5ccccc5)ncnc4[nH]3)cc2)CC1 (centres undefined)
- Potency [1]: 12 µM (active)
- Potency [2]: inactive
- Potency (HaCat [3]): 2.91 µM (active)
- Potency (NIH3T3): 8.2 µM (active)
- Potency (SKOV3): 3.55 µM (active)

Compound: CCCCn1ccc(N2CCC(c3ccccc3)CC2)c(Cl)c1=O
- outcome (HaCat [3]): inactive
- outcome (HACAT [4]): inactive
- Potency (PA-1): 25.1 µM (active)

Compound: C=C(C)[C@@H]1CC[C@]2(C(=O)O)CC[C@]3(C)C(CCC4[C@@]5(C)C[C@@H](O)[C@H](O)C(C)(C)C5CC[C@]43C)C12 (some centres undefined)
- Potency [5]: inactive
- max response (HaCat [3]): -24.1% (inactive)
- Potency (CAOV3): inactive
- Potency (PA-1): inactive

Compound: C=C1/C(=C/C=C2\CCC[C@]3(C)[C@@H]([C@H](C)/C=C/C(=O)C4CC4)CC[C@@H]23)C[C@@H](O)C[C@@H]1O
- Potency [5]: inactive
- outcome (HaCat [3]): inactive
- outcome (HACAT [4]): inactive
- Potency (PA-1): inactive
- Potency (SKOV3): inactive

Compound: COc1cc(O)c(C(=O)CCc2ccc(O)cc2)c(O[C@@H]2O[C@H](CO)[C@@H](O)[C@H](O)[C@H]2O)c1
- Potency [5]: inactive
- Potency [6]: inactive
- activity [7]: -69.8%
- activity change, negative = inhibition [8]: -2.33% [at 29.8 µM]
- activity [9]: 0.372%
- activity [10]: 0.533%
- outcome (HaCat [3]): inactive
- outcome (HACAT [4]): inactive [at 17.4 µM]
- Potency (CAOV3): inactive

Compound: C[C@@H](c1nc(-c2ccc(C#N)cc2)cs1)[C@](O)(Cn1cncn1)c1cc(F)ccc1F
- Potency [6]: inactive
- max response (CRL-7250): -34.3% (inactive)
- outcome (HaCat [3]): inactive
- outcome (HACAT [4]): inactive
- Potency (CAOV3): inactive
- Potency (PA-1): inactive

Compound: O=C(NCc1ccc(Oc2ccccc2)cc1)c1nc(-c2cc(Br)c(O)c(Br)c2)no1
- Potency [6]: 2.82 µM (active)
- Potency [11]: 2.21 µM (active)
- Potency [12]: 8.29 µM (active)
- activity [7]: -16.2%
- Potency [8]: 42.9 µM (active)
- activity [9]: -75.3%
- activity [10]: -0.151%
- outcome (HaCat [3]): inactive
- outcome (HACAT [4]): inactive
- Potency (CAOV3): inactive
- Potency (PA-1): inactive
- Potency (SKOV3): inactive

Compound: CC1CCC2C(=CCC(O)C2(C)C)C1(C)Cc1c(O)cc(CO)c(C=O)c1O (centres undefined)
- Potency [11]: 27.3 µM (active)
- outcome (HaCat [3]): inactive
- outcome (HACAT [4]): inactive
- Potency (CAOV3): inactive
- Potency (PA-1): inactive
- Potency (SKOV3): inactive

Compound: COc1cc(O)ccc1OCCNCC(O)COc1cccc2[nH]c3ccccc3c12 (centres undefined)
- Potency [6]: inactive
- max response (CRL-7250): -16.8% (inactive)
- outcome (HaCat [3]): inactive
- outcome (HACAT [4]): inactive
- Potency (PA-1): inactive

Compound: CCN(CC)c1ccc(C(=C2C=CC(=[N+](CC)CC)C=C2)c2cc(S(=O)(=O)O)ccc2S(=O)(=O)[O-])cc1
- Potency [1]: 15.5 µM (active)
- Potency [2]: 13.8 µM (active)
- Potency (CRL-7250): 5.31 µM (active)
- Potency (PA-1): 3.55 µM (active)

Compound: Cc1ccc2c(Nc3ccc(Cl)cc3)nccc2c1Nc1ncccc1-c1ncnc2nc[nH]c12
- Potency [6]: inactive
- Potency [1]: 12 µM (active)
- Potency [2]: 12 µM (active)
- Potency (CRL-7250): 14.6 µM (active)
- Potency (SKOV3): 15.8 µM (active)

Compound: CC(C)[C@@H](C)/C=C/[C@@H](C)[C@H]1CC[C@H]2C3=CC=C4C[C@@H](O)CC[C@]4(C)C3=CC[C@]12C
- outcome (HaCat [3]): inactive
- outcome (HACAT [4]): inactive
- Potency (PA-1): inactive

Compound: Cc1ccc(C2(COC(=O)C(C)C)CO2)c(OC(=O)C(C)C)c1 (centres undefined)
- outcome (HaCat [3]): inactive
- outcome (HACAT [4]): inactive
- Potency (CAOV3): inactive
- Potency (PA-1): inactive
- Potency (SKOV3): inactive

Compound: COc1ccc2c(c1)C[C@H](C(=O)Nc1ccc(-c3cn[nH]c3)cc1OCCN(C)C)CO2
- Potency [6]: inactive
- Potency [1]: 9.52 µM (active)
- Potency [2]: 4.25 µM (active)
- activity [7]: -2.58%
- activity change, negative = inhibition [8]: -2.48% [at 9.47 µM]
- activity [9]: -0.41%
- activity [10]: 0.522%
- outcome (HaCat [3]): inactive
- outcome (HACAT [4]): inactive
- Potency (CAOV3): inactive
- Potency (PA-1): inactive
- Potency (SKOV3): inactive

Compound: O=C1c2c(O[C@@H]3O[C@H](CO)[C@@H](O)[C@H](O)[C@H]3O)cc(O)cc2OC1(O)Cc1ccc(O)cc1 (some centres undefined)
- Potency [6]: inactive
- outcome (HaCat [3]): inactive
- outcome (HACAT [4]): inactive [at 17.4 µM]
- Potency (PA-1): inactive

Compound: COc1cc2ncnc(Oc3cccc(NC(=O)Nc4cc(C(C)(C)C(F)(F)F)on4)c3)c2cc1OC
- Potency (HaCat [3]): 5.17 µM (active)
- Potency (CAOV3): inactive
- Potency (PA-1): inactive
- Potency (SKOV3): inactive
- Potency ([13]; HiBiT): 24.9 µM (active)
- activity change, negative = inhibition ([13]; Viability, at 45.9 µM (top of the series)): -21.3% (inactive)

Compound: CC1OC2OC3C(OCC(O)C3O)OC(=O)C34CCC(C)(C)CC3C3=CCC5C6(C)CC(O)C(OC7OC(CO)C(O)C(O)C7OC7OCC(OC(=O)CC(C)(O)CC(=O)OC1C(OC1OCC(O)C(O)C1O)C2O)C(O)C7O)C(C)(CO)C6CCC5(C)C3(C)CC4O (centres undefined)
- Potency (CRL-7250): 7.96 µM (active)

Compound: C=C1CC[C@@H]2[C@](C)(CO)[C@H](O)CC[C@@]2(C)[C@@H]1C/C=C1/C(=O)OC[C@@H]1O
- outcome (HaCat [3]): inactive
- outcome (HACAT [4]): inactive
- Potency (CAOV3): inactive

Compound: COc1cc(-c2cc(-c3ccc(N4CCNCC4)cc3)cnc2C)cc(OC)c1OC
- Potency [14]: inactive
- Potency [1]: inactive
- Potency [2]: 19 µM (active)
- outcome (HaCat [3]): inactive
- outcome (HACAT [4]): inactive
- Potency (PA-1): inactive

Compound: CN(CCCNC(=O)c1ccc2nc3c(c(Cl)c2c1)CCCC3)Cc1ccccc1
- Potency [1]: 1.34 µM (active)
- max response (HaCat [3]): 1.7% (inactive)
- Potency (CAOV3): inactive
- Potency (PA-1): inactive
- Potency (SKOV3): inactive
